Shown are actives, neighbours in structure and some others; about 3.7% of the full set was active somewhere.
HepG2 viability = qHTS for Inhibitors of TGF-b: Cytotox Counterscreen | actives 0.76% (n = 410,000) | HepG2 CAGA-GFP viability, ATP luminescence, 18 h | Potency, µM (top dose mostly 46.1 µM), most hits filed as cytotoxic
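CellTiter-Glo luminescence gave cytotoxicity after 18 hours at 37 degrees C. The cells were HepG2 CAGA-GFP in 1% FBS DMEM, stimulated with 500 pg/mL TGF-beta after compound addition. %Activity was normalised to no-cell wells (complete cell-killing) and DMSO (no toxicity), and curves were fitted and classified.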
ATXN2 expr inh = Primary qHTS for Inhibitors of ATXN expression; actives 0.72% (n = 360,000); Potency, µM (titrated, usually from 57 µM), hits mostly inhibitors; HEK-293 ATXN2-luciferase reporter, luminescence, 24 h; further: nearly all actives have a fitted effect of over 55% in size
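ATXN2-luciferase reporter cells (luciferase flanked by upstream and downstream ATXN2 gene portions) were treated 24 h at 37 °C with compounds at up to 57 uM. SteadyGlo luminescence gave expression; GF-AFC fluorescence gave viability.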
GLP1R ag = qHTS of GLP-1 Receptor Agonists; Glucagon-like peptide 1 receptor (Homo sapiens), P43220; AID 624172, 2012; Potency, µM (highest dose often 45.6 µM), most hits filed as activators; HEK293 GLP-1R CRE-luciferase, luminescence, 4-6 h; cells express a hypersensitive GLP-1R form; actives 0.007% (n = 380,000)
Target sequence (P43220 whole entry, looked up): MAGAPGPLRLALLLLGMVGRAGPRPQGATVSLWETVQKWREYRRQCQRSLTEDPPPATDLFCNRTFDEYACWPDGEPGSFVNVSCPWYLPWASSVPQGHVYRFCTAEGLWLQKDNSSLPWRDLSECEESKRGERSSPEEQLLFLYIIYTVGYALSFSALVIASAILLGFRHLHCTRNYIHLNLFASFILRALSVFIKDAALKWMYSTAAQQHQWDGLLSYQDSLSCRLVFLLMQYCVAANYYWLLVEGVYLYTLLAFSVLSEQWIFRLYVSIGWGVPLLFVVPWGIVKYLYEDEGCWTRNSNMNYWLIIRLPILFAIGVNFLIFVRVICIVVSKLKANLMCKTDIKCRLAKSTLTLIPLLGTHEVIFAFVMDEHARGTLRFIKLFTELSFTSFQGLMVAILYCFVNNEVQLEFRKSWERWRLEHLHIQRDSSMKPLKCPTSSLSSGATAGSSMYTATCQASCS
S2 tox = Viability Counterscreen for Primary qHTS for Inhibitors of ATXN expression. Potency, µM (top dose mostly 56.7 µM), usual class: cytotoxic. actives 0.49% (n = 400,000). AID 651635, 2014. S2 cells (HEK-293 line with an ATXN2-luciferase reporter) viability, CellTiter-Fluor protease fluorescence, 24 h; further: nearly all actives have a fitted effect of over 40% in size
TGFb SMAD3 inh = qHTS for Inhibitors of TGF-b; HepG2 CAGA-GFP TGF-b/SMAD3 reporter, GFP fluorescence, 18 h; TGF-beta stimulated, 500 pg/mL final; actives 1.2% (n = 410,000); Potency, µM (titrated, usually from 46.1 µM), usual class: inhibitors; further: nearly all actives have a fitted effect of over 65% in size
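HEPG2 CAGA-GFP, 1000 cells/well; 2 h settle, 37 C; cpd via pin tool; TGF-b 500 pg/mL final; 18 h, 37 C; GFP imaging ex488/em500-530; %Activity normalised to -TGF-b and +DMSO controls; CRC fit, curve class.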
GLP1R inv ag = qHTS of GLP-1 Receptor Inverse Agonists (Inhibition Mode) | Glucagon-like peptide 1 receptor (Homo sapiens), P43220 | AID 624417, 2012 | Potency, µM (titrated, usually from 38.3 µM), usual class: inhibitors | actives 1.6% (n = 410,000) | HEK293 GLP-1R CRE-luciferase, luminescence, 24 h; GLP-1R form is constitutively active; further: nearly all actives have a fitted effect of over 55% in size
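Luminescence readout: a drop in cAMP-driven luciferase signal flags inverse agonism at a constitutively active GLP-1R stably expressed in HEK293. Compound exposure lasted 24 hr at 37 deg C, 5% CO2.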
Large screens that a line does not name were inactive. The call rests on the fitted dose curve; in most records, active means well fitted curve in the direction sought with a large enough effect; inconclusive means small, poorly fitted or top-dose-only effect, or another doubt; inactive means no such curve, though single readings can be large; an effect the other way counts as inactive or inconclusive.

Cn1cnc([N+](=O)[O-])c1Cl	S2 tox inconclusive
COc1ccc(-c2csc(N(CCCN(C)C)C(=O)c3ccc(C)cc3)n2)cc1	ATXN2 expr inh inconclusive, S2 tox inconclusive, TGFb SMAD3 inh inconclusive, GLP1R inv ag 4µM
Cn1c(=O)c2c3c(sc2n2c(SCC(N)=O)nnc12)CC(C(C)(C)C)CC3 (stereo not given)	HepG2 viability 12.6µM, GLP1R inv ag inconclusive
Cc1onc(-c2ccccc2Cl)c1C(=O)Nc1nnc(-c2ccc(Br)cc2)s1	TGFb SMAD3 inh inconclusive, GLP1R inv ag 10µM
CC1(C)C2CCC1(C)C(NC(=O)COC(=O)c1ccc(S(C)(=O)=O)c([N+](=O)[O-])c1)C2 (stereo not given)	HepG2 viability 6.3µM, TGFb SMAD3 inh 5µM (no result: ATXN2 expr inh, GLP1R ag, S2 tox, GLP1R inv ag)
CC1=C(SCc2ccccc2)C(=O)c2ccccc2C1=O	HepG2 viability 13µM, ATXN2 expr inh inconclusive, S2 tox inconclusive, TGFb SMAD3 inh 7.9µM, GLP1R inv ag inconclusive
O=C(NCCc1ccccc1)c1cc(S(=O)(=O)N2CCOCC2)ccc1F	none
Cc1nc(N2CCN(c3ccccn3)CC2)c2c(C)c(C(=O)Nc3c(F)cc(F)cc3Br)sc2n1	GLP1R inv ag 4.5µM
CC(C)(C)c1ccc(Oc2cccc(C3CC(=O)C(C4NCCc5ccccc54)C(=O)C3n3cncn3)c2)cc1 (stereo not given)	TGFb SMAD3 inh inconclusive, GLP1R inv ag 6.3µM
CC(=O)c1ccc(NC(=O)c2cn(-c3ccccc3)nc2-c2ccc(Br)cc2)cc1	none (no result: GLP1R ag)
Cc1cc(N2CCN(C)CC2)ccc1NC(=O)c1ccc(-c2ccc(Cl)cc2)o1	HepG2 viability 11µM, ATXN2 expr inh inconclusive, TGFb SMAD3 inh inconclusive, GLP1R inv ag 11µM
O=C1OC2(c3ccccc31)c1cc(Br)c(O)c(Br)c1Oc1c2cc(Br)c(O)c1Br	none (no result: HepG2 viability, GLP1R ag, TGFb SMAD3 inh, GLP1R inv ag)
Cc1ccc(C(=O)CSc2nnnn2C(C)C)c(C)c1	ATXN2 expr inh 7.9µM, GLP1R inv ag 4.5µM
CC(=O)c1cccc(NC(=O)c2noc3c2CSc2ccccc2-3)c1	none (no result: ATXN2 expr inh, GLP1R ag, S2 tox)
Cc1cc(C)c(S(=O)(=O)c2ccccc2)c(OC(=O)c2c(Cl)cc(Cl)cc2Cl)n1	S2 tox inconclusive, GLP1R inv ag 7.94µM
CCCCC(=NCCc1c(C)[nH]c2ccccc12)C1=C(O)CC(c2ccccc2)CC1=O (stereo not given)	GLP1R inv ag inconclusive
COCCNC(=O)c1cn(C2CCN(C3CCCC3)CC2)nn1	none (no result: HepG2 viability, ATXN2 expr inh, GLP1R ag, TGFb SMAD3 inh, GLP1R inv ag)
C#CCn1c(=NC(=O)CSC(C)=O)sc2cc(F)ccc21	ATXN2 expr inh inconclusive, TGFb SMAD3 inh inconclusive, GLP1R inv ag 3.5µM (no result: S2 tox)
COc1ccccc1N1CCN(C(=O)c2sc3nc(C)nc(N4CCN(c5ccccn5)CC4)c3c2C)CC1	ATXN2 expr inh inconclusive, GLP1R inv ag 5µM
C=C1CCC2C(C)(C)[C@@H](O)CC[C@@]2(C)[C@@H]1COc1ccc2ccc(=O)oc2c1 (stereo not given in full)	S2 tox inconclusive, TGFb SMAD3 inh inconclusive, GLP1R inv ag inconclusive (no result: ATXN2 expr inh)
CCCCOc1ccc(Br)cc1CSC(=N)N	ATXN2 expr inh inconclusive, S2 tox inconclusive, TGFb SMAD3 inh 20µM, GLP1R inv ag inconclusive
O=S(=O)(c1ccc(Br)cc1)N1CCN(c2nc(-c3ccccc3)nc3ccccc23)CC1	none (no result: ATXN2 expr inh, GLP1R ag, S2 tox, GLP1R inv ag)
COc1ccc(C2(C(=O)Nc3cc(C)on3)CCOCC2)cc1	none
Cc1cccc(C)c1NC(=O)c1ccc([N+](=O)[O-])s1	TGFb SMAD3 inh inconclusive (no result: ATXN2 expr inh)
CN1C(=O)c2ccccc2Sc2ccc(NC(=O)Cc3c(F)cccc3Cl)cc21	S2 tox inconclusive, TGFb SMAD3 inh 10µM, GLP1R inv ag inconclusive (no result: GLP1R ag)
c1ccc2nc(N3CCCC3)c(N3CCCC3)nc2c1	GLP1R inv ag 1.78µM
O=C(NCc1cccc(C(F)(F)F)c1)c1cc(Cl)cc(Cl)c1	none

Assay outcomes as filed in PubChem.
